# Bioassay records (PubChem)
# An excerpt weighted towards active compounds, which were near 0.98% of everything screened.
# LANA-H2B inh: blocks KSHV LANA binding to histone H2A/H2B | Q9QR71 | cell-free LANA-H2A/H2B peptide, fluorescence polarization | inhibition, % (test concentration not listed) | 320,000 tested, 0.6% active; in the data active = inhibition mostly above about 10%, no sharp cut-off; inactive = mostly below about 6.7%
# cardiac RTF act: increases calcium sensitivity of human cardiac regulated thin filaments; activation, % at 7.2 µM; 340,000 tested, 0.24% active; P19429+P45379; IANBD-labeled TnC RTF fluorescence at EC20 calcium; 0% EC20 calcium, 100% full calcium;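 active = activation above the mean over all tested compounds plus 3 SD, cut at about 30% in these data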;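 also: rise in fluorescence read as greater calcium sensitivity of cardiac thin filaments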
# LANA DNA inh: blocks KSHV LANA C-terminal domain binding to DNA; 340,000 tested, 0.078% active; MBP-C-LANA/FAM-LBS DNA binding, fluorescence polarization; AID 504423; inhibition, % at 9 µM;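 active = highest replicate inhibition at or above 60% at 9 µM, even if other replicates fall short; inactive = all replicates below 60% inhibition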;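 also: 0% = neutral control wells and 100% = 4 µM acridine orange control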
# Keap1-Nrf2 PPI: Keap1-Nrf2 (human) interaction inhibition; 340,000 tested, 0.15% active; AID 504523; Keap1 Kelch-Nrf2 peptide fluorescence polarization, 1536-well; Q14145; inhibition, % at 9.4 µM; in the data active = inhibition above about 12%;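 also: human Keap1 Kelch domain with fluorescein labeled Nrf2 9mer peptide probe; 0% = neutral control wells and 100% = peptide positive control; higher means more block of Keap1 binding to Nrf2 peptide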
# Target sequence (Q14145 whole entry, looked up, the tested form may be a part): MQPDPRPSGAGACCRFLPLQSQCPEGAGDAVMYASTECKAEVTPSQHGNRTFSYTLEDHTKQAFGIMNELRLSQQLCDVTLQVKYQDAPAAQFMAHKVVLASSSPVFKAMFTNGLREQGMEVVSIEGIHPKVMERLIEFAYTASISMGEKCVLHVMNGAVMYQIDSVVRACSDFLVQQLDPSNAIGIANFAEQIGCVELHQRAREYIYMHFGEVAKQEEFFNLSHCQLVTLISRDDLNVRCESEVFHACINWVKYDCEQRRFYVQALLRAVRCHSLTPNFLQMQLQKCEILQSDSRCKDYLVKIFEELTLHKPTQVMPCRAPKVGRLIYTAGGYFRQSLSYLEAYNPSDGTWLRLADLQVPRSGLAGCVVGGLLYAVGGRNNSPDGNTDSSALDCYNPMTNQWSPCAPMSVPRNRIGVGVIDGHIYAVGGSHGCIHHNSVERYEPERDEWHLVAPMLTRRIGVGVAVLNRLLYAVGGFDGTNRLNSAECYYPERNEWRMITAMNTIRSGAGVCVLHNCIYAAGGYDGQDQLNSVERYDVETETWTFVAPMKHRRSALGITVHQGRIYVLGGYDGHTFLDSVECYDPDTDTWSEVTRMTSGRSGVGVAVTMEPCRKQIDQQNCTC
# RTF Ca sens inh: cardiac RTF calcium desensitization; P19429+P45379; IANBD-labeled cardiac RTF, Ca2+ fluorescence; inhibition, % at 7.15 µM; 340,000 tested, 0.12% active;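 active = inhibition above the mean inhibition of all tested compounds plus 3 SD, cut at about 17% in these data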;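 also: assay run at fixed EC70 calcium of 1.6 mM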
# RTF inh confirm: confirmation of inhibitors of cardiac thin filament calcium sensitivity | inhibition, % at 7.15 µM | shares compounds with RTF Ca sens inh | reconstituted cardiac thin filaments, calcium sensitivity fluorescence | 360 tested, 8% active | AID 504635; in the data active = inhibition above about 18%
# Keap1 Kelch bind: Keap1 (human) Kelch domain binding. shares compounds with Keap1-Nrf2 PPI. Keap1 Kelch thermal shift, delta Tm; stronger effect = higher value. max delta Tm, degrees C. 400 tested, 8% active. AID 651823; in the data active = max delta Tm above about 0.48 degrees C
# Numbers without * were called inactive; i = inactive; x = not tested or not shown; + = active, no number; ! = repeats disagree.
SMILES,LANA-H2B inh,cardiac RTF act,LANA DNA inh,Keap1-Nrf2 PPI,RTF Ca sens inh,others
CCN(CC)c1ccc(/C=C2\C(=O)NC(=S)N(C)C2=O)o1,-14,53*,-5,-19,-78,
NCCc1cc(O)c(O)cc1O,x,-9,2,1,26*!,RTF inh confirm=3
Cc1cc(/C=C2\C(=O)NC(=O)N(C)C2=O)c(C)n1-c1ccc2c(c1)OCO2,-1,0,0,-6,-12,
CCC1(CC)COP(=O)(OCC(Cl)CCl)OC1 (centres undefined),x,10,3,-3,-6,
O=C(O)CCCc1ccc(N(CCCl)CCCl)cc1,-3,0,-5,-3,-1,
CCOc1cccc(N2C(=O)/C(=C/c3ccco3)C(=O)NC2=S)c1,-3,-8,x,0,0,
COC(=O)C1=C(c2ccc(F)cc2OCc2ccccc2)C[C@@H]2CC[C@H]1N2C(=O)NCc1ccccc1OC,2,5,-2,-7,3,
CCCNS(=O)(=O)c1ccc(OCC(=O)N2CCN(Cc3ccc4c(c3)OCO4)CC2)cc1,-6,3,-1,-3,18*,RTF inh confirm=-3
CC1CCN(CC(=O)c2cccc(C(F)(F)F)c2)CC1,1,5,-1,-5,5,
C[n+]1c(-c2ccccc2)c2cc(N)ccc2c2ccc(N)cc21,13,-1,21,7,-5,
O=C(O)CNC1c2ccccc2CSc2ccccc21 (centres undefined),-3,x,x,x,x,
O=c1[nH]c(O)c(/C=C2\C=Nc3ccc(OCc4ccccc4)cc32)c(=O)[nH]1,-8,48*,5,-3,-64,
COc1ccc(-n2c(O)c(/C=C3\C=Nc4ccc(Br)cc43)c(=O)[nH]c2=O)cc1,13*,0,31,4,-12,
C[CH2][Hg][S]c1ccccc1C(=O)O,1,i,0,i,+,RTF inh confirm=i
Nc1ccc2nonc2c1[N+](=O)[O-],29*,102*,80*,52*,-131,Keap1 Kelch bind=-0.08
O=[N+]([O-])c1ccc(N2CCCCC2)c2ncccc12,1,0,0,-2,1,
Cc1nc2cc(F)ccc2n1C1CCN(Cc2nnnn2CCc2ccccc2)CC1,1,3,0,1,18*,RTF inh confirm=-3
C=CC1CN2CCC1CC2[C@@H](OC(=O)c1ccc(OC)cc1)c1ccnc2ccccc12 (some centres undefined),32*,-10,-1,2,5,
CN(C)[C@@H]1C(=O)C(C(N)=O)=C(O)[C@@]2(O)C(=O)C3=C(O)c4c(O)cccc4[C@@](C)(O)C3[C@H](O)C12 (some centres undefined),1,10,72*!,-7,21*!,RTF inh confirm=-5
O=[N+]([O-])c1ccc(N2CC2)c([N+](=O)[O-])c1,x,5,-1,-4,-4,
Nc1ccc2ccc3cccc[n+]3c2c1,36*,743*,152*,138*,i,
O=C1NC(=O)N(c2ccc3c(c2)OCO3)C(=O)/C1=C\c1ccc(N2CCCCC2)o1,-28,50*,-38,-58,-88,
Cc1c(NS(=O)(=O)c2ccccc2)ccc([N+](=O)[O-])c1Cl,x,-2,0,1,1,
Cc1ccccc1N1C(=O)NC(=O)/C(=C/c2ccc(N3CCOCC3)o2)C1=O,-38,51*,-40,-159,-61,
c1ccc2c(CCNCc3ccc4c(c3)OCO4)c[nH]c2c1,4,-1,0,2,-9,
COC1=CC2C3Cc4ccc(OC)c(O)c4C2(CCN3C)CC1=O (centres undefined),9,2,1,-1,-5,
Cc1cc(N(CCCl)CCCl)ccc1C=Cc1ccncn1,x,79*,0,-4,-95,
O=Cc1c(C(=O)O)n(Cc2ccccc2Cl)c2ccccc12,-1,5,-1,-5,-3,
